# Measured values from PubChem BioAssay (NCI).
# Compounds without any hit were thinned out: in the full panel of roughly 83,000, 20% have a hit.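 How to read the values: 0–100, growth inhibition (40 = 60% inhibited); 0, no net growth; -100 to 0, cell death (-40 = 40% of starting cells died; -100 = all dead).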 Values without a mark were called inactive. Active and inactive are the calls of the source. The calls were made as follows: active = growth percent below 10; inactive = the rest.
# Tests used:
# Assay in all cases: NCI-60 one-dose screen, 48 h (100 = growth as untreated, 0 = no growth, -100 = all killed)
# NCI-H23 lung = conditions: 10 µM unless noted
# NCI-H226 lung = conditions: 10 µM unless noted
# NCI-H322M lung = conditions: 10 µM unless noted
# HOP-62 NSCLC = conditions: 10 µM unless noted
# NCI-H460 lung = conditions: 10 µM unless noted
# HOP-92 NSCLC = conditions: 10 µM unless noted
# NCI-H522 lung = conditions: 10 µM unless noted
# A549/ATCC NSCLC = conditions: 10 µM unless noted
# 786-0 renal = conditions: 10 µM unless noted
# COLO 205 colon = conditions: 10 µM unless noted
# DU-145 prostate = conditions: 10 µM unless noted
# K-562 leukemia = conditions: 10 µM unless noted
# MALME-3M melanoma = conditions: 10 µM unless noted
# MDA-MB-231 breast = conditions: 10 µM unless noted
# SF-268 CNS = conditions: 10 µM unless noted
# SF-295 CNS = conditions: 10 µM unless noted
# SF-539 CNS = conditions: 10 µM unless noted
# UACC-257 melanoma = conditions: 10 µM
# M14 melanoma = conditions: 10 µM unless noted
# RXF 393 renal = conditions: 10 µM unless noted
Compound,growth (NCI-H23 lung),growth (NCI-H226 lung),growth (NCI-H322M lung) [%],growth (HOP-62 NSCLC) [%],growth (NCI-H460 lung),growth (HOP-92 NSCLC),growth (NCI-H522 lung),growth (A549/ATCC NSCLC),growth (786-0 renal) [%],growth (COLO 205 colon),growth (DU-145 prostate) [%],growth (K-562 leukemia),growth (MALME-3M melanoma),growth (MDA-MB-231 breast),growth (SF-268 CNS) [%],growth (SF-295 CNS),growth (SF-539 CNS),growth (UACC-257 melanoma) [%],growth (M14 melanoma) [%],growth (RXF 393 renal) [%]
COc1ccc(/C=C2\C(=O)N(C(=O)c3csc(NC(C)=O)n3)N=C2C)cc1,102%,104%,96.7,100,105%,99.8%,85.2%,97.3%,100,99.3%,108,95.3%,90.5%,105%,99.1,105%,104%,89.2,,
CC(C)(C)OC(=O)N1C/C(=C\c2cccs2)C(=O)/C(=C/c2cccs2)C1,96.3%,93.1%,94.3,89,105%,82.2%,79.5%,86.9%,81.4,117%,107,75.8%,95.8%,101%,91.8,98.9%,99%,,98.3,
Cc1cc(Nc2nc(-c3ccc(F)cc3)nc3ccccc23)n[nH]1,57.3%,58.6%,65.5,78.6,35.6%,30.5%,27.7%,13.8%,56.9,40.3%,77.1,36.6%,57%,78.7%,63.3,64.4%,66.6%,47.2,53.5,
O=c1[nH]c(CN2CCN(c3ccccc3F)CC2)nc2sc3c(c12)CCC3,105%,102%,98.9,92.4,123%,89%,98.7%,110%,95.8,91.9%,109,109%,96.4%,96.3%,121,144%,98.6%,,108,160
COc1ccc(NC(=O)/N=c2\oc3c(OC)cccc3cc2-c2cc3ccccc3[nH]2)cc1,53.2%,67.7%,74,22.6,49.4%,-9.99% (active),76.3%,55.7%,10.7,97.8%,69.3,86.3%,57.3%,36.3%,70,52.1%,35.3%,,93.5,
COc1cc(C2C=C(C)N=C3SC=CN32)cc(OC)c1OC (stereo unspecified),108%,103%,105,106,105%,91.6%,97.2%,107%,113,113%,112,123%,104%,100%,104,108%,116%,102,,
COc1cccc(-n2cc(-c3nc(Cl)c4ccccc4n3)nn2)c1,100%,111%,102,125,107%,101%,83.2%,92.7%,97.8,98.8%,107,97.9%,104%,107%,105,93.2%,108%,110,106,
NC(=O)c1c(NC(=O)c2ccc3c(c2)OCO3)sc2c1CCC(=O)C2,-12.6% (active),-5.74% (active),14.8,14.9,3.04% (active),-21% (active),-58.9% (active),-9.76% (active),12.2,-42.2% (active),40,1.31% (active),-44% (active),-20.5% (active),21.5,-4.12% (active),-55.5% (active),,16.7,
Nc1c(C(=O)Nc2cccc([N+](=O)[O-])c2)sc2nc3c(cc12)C(O)CCC3 (stereo unspecified),67.6%,80.8%,78.2,55.1,28.2%,72.1%,28.3%,39.2%,68.7,40.8%,71.4,17.6%,65.8%,65.5%,60.5,57.4%,37%,66.8,35.3,
